KB-3-1 cytotox: qHTS assay for MDR1-selective chemotherapeutics: Primary screen using the parental adenocarcinoma cell KB-3-1; KB-3-1 viability, CellTiter-Glo ATP luminescence, 72 h; Potency, µM (series often up to 46.1 µM), actives largely listed as cytotoxic; 400,000 compounds, 1.4% hits; AID 1347075, 2019; also: % is scaled to controls: 0 for no effect and ±100 for the full control effect; nearly all actives have a fitted effect of over 60% in size
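Cytotoxicity in the drug-sensitive parental line KB-3-1 was scored as loss of CellTiter-Glo luminescence following 72 h incubation with compound. Values come from curve fitting of normalized concentration-response data.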
KB-V1 cytotox: qHTS assay for MDR1-selective chemotherapeutics: Primary screen using the drug-selected MDR subline cells KB-V1; KB-V1 MDR cells viability, CellTiter-Glo, 72 h; Potency, µM (top dose mostly 46.1 µM), actives largely listed as cytotoxic; 400,000 compounds, 3.4% hits; AID 1347076, 2019; also: % is scaled to controls: 0 for no effect and ±100 for the full control effect; nearly all actives have a fitted effect of over 60% in size
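Cytotoxicity toward P-gp-expressing KB-V1 cells was determined as loss of CellTiter-Glo luminescence after 72 h at 37 degrees C. Compounds were tested in quantitative HTS format across a concentration range, with curves fitted to normalized data.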
MCF10A rerep: A quantitative high throughput screen for small molecules that induce DNA re-replication in MCF 10a normal breast cells; MCF 10A DNA re-replication, Hoechst nuclear intensity, 48 h; Potency, µM (top dose mostly 46.1 µM), for the others: at the highest dose activity, positive = re-replication, actives largely listed as activators; 350,000 compounds, 2.9% hits; also: % of control where 0% means no effect; nearly all actives have a fitted effect of over 50% in size
ELG1 repair inh: qHTS screen for small molecules that inhibit ELG1-dependent DNA repair in human embryonic kidney (HEK293T) cells expressing luciferase-tagged ELG1; HEK293T ELG1-luciferase reporter, luminescence, 16 h; DNA damage induced by 5-fluorouridine; Potency, µM (doses to about 46.1 µM), inactives show top-dose activity change, negative = inhibition, usual class: inhibitors; 330,000 compounds, 2.3% hits; AID 504467, 2011; also: % is scaled to controls: 0 for no effect and ±100 for the full control effect; nearly all actives have a fitted effect of over 55% in size
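Step one: seed 2,000 cells per well. Step two: pin-transfer compound or DMSO alongside 5-fluorouridine. Step three: incubate 16 hr, 37 °C, 5% CO2. Step four: add ONE-Glo, wait 30 min, read luminescence.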
SW480 rereplic: A quantitative high throughput screen for small molecules that induce DNA re-replication in SW480 colon adenocarcinoma cells; SW480 DNA re-replication, Hoechst DNA content imaging, 48 h; Potency, µM (titrated, usually from 46.1 µM), for inactives: at the top dose re-replication activation, hits mostly activators; 340,000 compounds, 1.8% hits; also: % of control where 0% means no effect; nearly all actives have a fitted effect of over 55% in size
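Hoechst fluorescence of nuclei (405 nm excitation, 500-530 nm emission) measured by plate-scanning imager after 48 hr compound exposure at 37 C; re-replication scored as increased number of nuclei with elevated intensity.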
* = called active by the depositor; i = inactive; ? = inconclusive; . = not tested or not shown. Hits are enriched below; roughly 8.1% of the tested compounds scored in any of these assays. Calls follow the shape of the dose curve; as a rule, active = well fitted curve in the direction sought with a large enough effect; inconclusive = small, poorly fitted or top-dose-only effect, or another doubt; inactive = no such curve, though single readings can be large; an effect the other way counts as inactive or inconclusive. Potency is read from the fitted curve at half-maximal effect.

SMILES	KB-3-1 cytotox	KB-V1 cytotox	MCF10A rerep	ELG1 repair inh	SW480 rereplic
Cc1cc(NCCCn2ccnc2)n2c(nc3ccccc32)c1C#N	i	i	?	-17%	3%
CCS(=O)(=O)N1Cc2ccccc2CC1C(=O)NC(C)C12CC3CC(CC(C3)C1)C2 (stereo not drawn)	i	i	?	-9%	22%
Cc1ccc(C(=O)c2cc([N+](=O)[O-])ccc2N2CCCCC2)c(C)c1	0.82µM*	1.6µM*	?	17%	1.3µM*
O=C(Nc1ncccn1)c1ccc([N+](=O)[O-])o1	?	i	9.2µM*	28%	?
CC(=O)c1c(C)n([O-])c2cc(F)c(F)cc2[n+]1=O	16µM*	?	?	?	?
CC(C)C(=O)NC(=S)Nc1c(Cl)ccc2nsnc12	i	i	18µM*	-7%	-12%
Cc1c(CCC(=O)O)c(=O)n2c([nH]c3ccccc32)c1C#N	i	i	21%	0%	-7%
N#Cc1ccccc1Oc1ccc(S(=O)(=O)N2CCCCC2)cn1	i	?	7%	?	0%
COc1cc(C(=O)Nc2ccncc2)cc(OC)c1OC	i	i	21%	?	1%
CC(C)N(Cc1nc(-c2ccc(Cl)cc2)no1)C(=O)C(c1ccccc1)c1ccccc1	?	?	13%	-16%	24%
O=C(/C=C/c1ccco1)Nc1ccc(Oc2ccc(Cl)cc2)cc1	5.8µM*	?	4.6µM*	-27%	?
O=C(Cn1c(C(=O)N2CCc3ccccc3C2)cc2sccc21)c1ccccc1	i	?	-2%	?	2%
O=C(CNc1cccc(S(=O)(=O)N2CCCC2)c1)Nc1cccc(C(F)(F)F)c1	i	i	2%	9.2µM*	-2%
O=C(CNC(=O)c1cccc(F)c1)N/N=C/c1cc(Br)ccc1OCc1ccccc1	i	i	?	?	14%
CC(=O)Nc1nc2nc(-c3ccccc3)cc(-c3ccccc3)n2n1	i	i	5%	-26%	-5%
CCOC(=O)C1=C(C)n2c(s/c(=C/c3cccc([N+](=O)[O-])c3)c2=O)=NC1c1ccc(O)c(OC)c1 (stereo not drawn)	?	18µM*	16µM*	?	?
CCOc1ccc(N(CC(=O)NCc2ccc(F)cc2)C(=O)c2ccco2)cc1	i	16µM*	8%	3%	-2%
COc1cccc(C2C=C(Nc3ccccc3)C(=O)N2c2ccccc2)c1 (stereo not drawn)	i	i	?	?	-3%
COCCN(CCOC)c1nc(-c2ccc(C)cc2)nc2ccccc12	i	?	?	?	7%
CCOc1cccc(-c2cc(C(=O)N/N=C/c3ccc(OC)c(CN4CCOCC4)c3)c3ccccc3n2)c1	i	i	?	23µM*	11%
N#Cc1c(NC(=O)CN2CCOCC2)oc(-c2ccccc2)c1-c1ccccc1	i	i	4%	-10%	-4%
CCCNC(=O)OC[C@H]1O[C@H](CCO/N=C(\C)CCN2CCc3nc(-c4ccccc4)c(-c4ccccc4)cc3C2)C=C[C@@H]1Oc1ccc(OC)cc1	.	.	?	6.5µM*	?
CS(=O)(=O)c1ccc(C(=O)OCc2nnc(-c3ccc(Cl)cc3)o2)cc1[N+](=O)[O-]	i	i	3.7µM*	?	?
COc1c(OC(C)=O)ccc(/C=C/c2ccc3cccc(OCc4ccccc4)c3n2)c1[N+](=O)[O-]	16µM*	?	7%	?	-2%
CCCc1nc2oc3c(NCCN4CCOCC4)ncnc3c2c2c1CCCC2	i	1.8µM*	4%	?	2%
SMILES	KB-3-1 cytotox	KB-V1 cytotox	MCF10A rerep	ELG1 repair inh	SW480 rereplic
C=CC[C@]12CCc3sccc3C1N(c1ccc(C(=O)OCC)cc1)C2=O (stereo partly drawn)	i	i	28%	2%	0%
Brc1ccc(Cn2c(-c3cncs3)nc3ccccc32)cc1	i	16µM*	4%	?	1%
COc1ccccc1CN(C)C(=O)c1cc(-c2cc(OC)c(OC)c(OC)c2)nc2ccccc12	i	?	?	5.8µM*	-2%
O=S1(=O)N=C(Sc2cccc3cccnc23)c2ccccc21	9.2µM*	?	.	.	.
CCOc1cc(/C=N/O)ccc1OCC(=O)Nc1cccc(C)c1	i	13µM*	?	-10%	5%
CC(C)CCOc1cccc(OCC(=O)N(C)C2CCS(=O)(=O)C2)c1 (stereo not drawn)	i	i	?	?	11%
O=c1c2c(-c3ccccc3)csc2ncn1/N=C/c1cccc([N+](=O)[O-])c1O	i	i	7%	-17%	?
CSc1ccc(C(=O)C2CCCN(C(=O)c3cc4cc(F)ccc4[nH]3)C2)cc1 (stereo not drawn)	?	?	18%	0%	?
CCc1cc(C(=O)OC)c(NC(=O)c2cc(Br)cs2)s1	i	16µM*	143%	.	13%
CC(=O)Nc1ccc(NC(=O)C(Sc2ccccc2)c2ccccc2)cc1 (stereo not drawn)	i	i	3%	?	-2%
CC1=C(C(=O)N(C)C)CC(CC(=O)NCCN2CCOCC2)C(=O)N1Cc1ccc(C(C)(C)C)cc1 (stereo not drawn)	i	i	.	.	.
O=[N+]([O-])c1ccc(-n2cccn2)c(-c2nn[nH]n2)c1	i	i	-5%	22%	0%
Cc1ccc2nc3c(cc(C(=O)NC4CCCC4)c(=N)n3CCCn3ccnc3)c(=O)n2c1	.	.	.	10%	.
C[C@@H]1CN([C@H](C)CO)S(=O)(=O)c2ccc(Br)cc2O[C@H]1CN(C)C(=O)Nc1cccc(F)c1	i	?	.	.	.
COc1ccc(-c2csc(NC(=O)C3CC(=O)N(c4ccc5c(c4)OCCO5)C3)n2)cc1 (stereo not drawn)	i	21µM*	22%	23µM*	.
O=C(CSc1nc2ccc(Cl)cc2[nH]1)NCc1ccco1	i	?	?	2%	-2%
CCOc1ccc(CN2CCN(CC(O)Cn3c4ccccc4c4ccccc43)CC2)cc1 (stereo not drawn)	i	?	?	-12%	?
CCc1cc2ccccc2nc1SCC(=O)Nc1cc(C)on1	i	i	?	4%	2%
CCN(CC(=O)Nc1ccc2c(c1)OCCO2)Cc1nc2cc(Cl)ccc2c(=O)[nH]1	i	21µM*	?	?	-1%
COc1ccc(C(=O)Nc2ccc(C(=O)c3ccccc3)cc2)cc1	i	?	25%	.	-60%

Screening data deposited in PubChem by National Center for Advancing Translational Sciences (NCATS).
